# Laboratory results taken from the supplement of paper PMC3334620.
# Whole data set: some 33,000 sequences, median “E-score (-0.5 to 0.5)” near -0.012, cut for the highest 2% near 0.27. The sample as a whole holds a higher share of the highest values than the screen did.
# Target: T1, Vhr1 (UniProt P40522)
# T1 sequence: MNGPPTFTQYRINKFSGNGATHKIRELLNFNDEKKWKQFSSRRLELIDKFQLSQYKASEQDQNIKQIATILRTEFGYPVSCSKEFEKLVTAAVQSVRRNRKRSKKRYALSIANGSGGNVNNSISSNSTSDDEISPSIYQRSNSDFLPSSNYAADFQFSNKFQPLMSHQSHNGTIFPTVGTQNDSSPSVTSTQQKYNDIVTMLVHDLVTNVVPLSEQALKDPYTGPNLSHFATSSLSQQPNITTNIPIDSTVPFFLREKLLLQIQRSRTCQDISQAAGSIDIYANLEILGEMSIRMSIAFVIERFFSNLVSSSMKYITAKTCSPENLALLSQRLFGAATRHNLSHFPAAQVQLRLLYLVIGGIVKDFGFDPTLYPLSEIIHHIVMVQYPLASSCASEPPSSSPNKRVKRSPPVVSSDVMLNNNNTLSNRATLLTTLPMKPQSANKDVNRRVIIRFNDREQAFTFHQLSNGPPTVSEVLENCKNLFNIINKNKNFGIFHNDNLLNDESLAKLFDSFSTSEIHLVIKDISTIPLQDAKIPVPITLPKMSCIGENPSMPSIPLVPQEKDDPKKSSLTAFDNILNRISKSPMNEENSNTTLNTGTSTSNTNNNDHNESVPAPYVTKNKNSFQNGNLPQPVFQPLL
# Experiment: PBM E-score (8-mer binding enrichment) (E-score (-0.5 to 0.5)); higher = stronger / more preferred TF binding
# Settings: protein concentration: 200 nM; construct: GST-full length
# Experimental: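 Universal 'all 10-mer' protein binding microarrays (Agilent AMADID 015681) probed with GST-tagged S. cerevisiae TFs (full-length or DBD) made by in vitro transcription/translation (PURExpress), about 100-200 nM. Bound TF was detected with fluorescent anti-GST. Each ungapped 8-mer (which stands for itself and its reverse complement) is scored by the PBM enrichment score (E-score), a modified Wilcoxon-Mann-Whitney statistic from -0.5 to +0.5, computed with the Universal PBM Analysis Suite. Scale: above 0.35 generally sequence-specific binding.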
row,Sequence,PBM E-score
1,GACTCATA,0.388
2,AACACACG,0.00318
3,CGCGATTC,0.278
4,ACCTATAG,-0.144
5,AAGATTAC,-0.0671
6,AGTCATCC,0.464
7,ACCAGTCC,-0.0311
8,GCACTTGA,-0.145
9,CTGATTTA,0.00054
10,GCTCTGCA,-0.201
11,CTCCTCTA,-0.189
12,CATAGTCC,0.115
13,ATGTAGTG,0.114
14,ATCCATAC,0.0581
15,CCAGTCGC,0.13
16,ATGCTCAG,0.141
17,GGTCAGCA,0.15
18,ATTGGCCG,-0.13
19,AAAGTTCG,-0.228
20,CAACATGG,0.0395
21,AAAGGCGT,-0.19
22,CGGATCCA,0.298
23,AGTCGGCG,0.293
24,CACGAATA,0.066
25,CGTCGCGC,0.0614

row,Sequence,PBM E-score
1,ACGAGTCT,0.0718
2,AATCGTGT,0.0868
3,ATTCAGTG,0.0826
4,AGTCGAGA,0.0118
5,ACCCACAC,0.185
6,GATTCCGA,0.287
7,CGTGAGCC,0.0956
8,AAATCACG,0.173
9,CAGGGGCG,0.301
10,AAGCTGGC,-0.163
11,AGGATGAA,-0.0977
12,CCCATGAA,0.0105
13,TGACAGCA,0.127
14,AAGTGTGA,0.0182
15,AGGGGCGG,0.348
16,ACAATATA,0.221
17,GACCCTAA,-0.109
18,TCGCGCAA,0.0709
19,CCTGACTC,0.479
20,AACTTTTG,-0.205
21,CTGGCTCC,0.0343
22,TACACACA,0.268
23,AAGTAGAC,-0.0556
24,GTGGGGTA,0.22
25,CACACAGA,0.263

row,Sequence,PBM E-score
1,CGGAACCA,0.343
2,ACATCATC,0.166
3,CGGAATAA,-0.0766
4,GTAGGTAA,-0.114
5,GGTATGAC,0.231
6,GGACTAAA,-0.248
7,ATGAGTGC,0.0758
8,GACCCAGA,0.0388
9,ATGGCTCC,0.325
10,CGGTTGAC,-0.0106
11,GAGGTATA,0.113
12,TACCGTCA,-0.0775
13,CAAGAGTA,0.167
14,CTAGATGC,0.00921
15,TAATCAGA,0.146
16,ACCCACCG,0.256
17,GCTTGCAC,-0.0624
18,AGTGTCGC,0.138
19,CTAAGAAA,-0.112
20,ACATGACA,0.206
21,AGTGATTA,0.216
22,CCCATGAC,0.332
23,CACCCACG,0.249
24,ACGCTCCT,-0.065
25,AGGTGTGC,0.163

row,Sequence,PBM E-score
1,GCGTCAGC,-0.256
2,ACTCACTG,0.265
3,ATACTGCA,0.234
4,ATATTATA,0.058
5,GCCGTCTA,0.00852
6,GGACTCCA,0.13
7,CAGTACTC,0.117
8,GCTCATAC,-0.135
9,GGCTAACA,-0.0545
10,CCTAGTCG,0.0391
11,AAGTCAGC,0.281
12,ATTACTTG,0.164
13,ACCCCAAG,-0.0964
14,CCACAGCA,0.088
15,ACCCACCC,0.397
16,CACTCCGC,0.144
17,ACGATTCA,0.112
18,GTGGCTCA,0.277
19,CTGACTGA,0.13
20,AGCTCCCT,-0.235
21,ACACACCA,0.282
22,CCCGACTA,0.206
23,CAACCCGC,0.272
24,CGACTCCA,0.4
25,AACCGCGT,0.0481

row,Sequence,PBM E-score
1,GCTGGTAA,-0.148
2,ATTTGACA,-0.00873
3,AGTCATTA,0.368
4,GAGTGTAA,0.0325
5,TCGAATCA,0.253
6,AGAACCAA,-0.0911
7,CTTGCCCA,-0.177
8,GTGGACCA,0.0132
9,GCCCCTCA,-0.0991
10,ATCACTGA,0.136
11,ACGTATCC,-0.194
12,AGTCATGC,0.443
13,CCGCGCGA,0.22
14,AACCCGTT,-0.0686
15,AGGAGGGA,-0.101
16,TACTCGCA,0.263
17,CCATTAGC,-0.0966
18,AGTAGTCA,0.401
19,GCACAAGC,0.0452
20,GACTATAA,0.0359
21,ACACGGAA,-0.0284
22,CTGATTTC,-0.00794
23,AATACCTC,0.0406
24,AGGGGTGA,-0.0936
25,TAACCTAA,-0.187

row,Sequence,PBM E-score
1,ACTCACCA,0.378
2,CCCGCCGG,0.134
3,GCGTGTAA,-0.0131
4,CCCGACCC,0.123
5,ACTATGTG,0.292
6,AAGAGTGG,-0.0723
7,GGCGAAGA,-0.152
8,ATGATTAG,0.317
9,ACACAGCG,0.312
10,GTACAAAA,-0.0126
11,CATACTCA,0.285
12,TATATACA,0.162
13,AGTTGCAT,-0.0357
14,ACTGATTG,-0.00926
15,ATAATACC,0.212
16,TGAGTCCA,0.3
17,GCGTTAAA,-0.0751
18,TCATAACA,0.272
19,AAGTGCGT,-0.0339
20,AGTATGAG,0.0941
21,AGAATTAA,-0.301
22,GCGACTAA,0.316
23,CTCGATTA,0.216
24,GTGACTAA,0.428
25,CACATGAG,0.065

row,Sequence,PBM E-score
1,AGCTGCGG,-0.115
2,GGACTATA,0.0737
3,CATGAGCC,0.159
4,GCTACTCA,0.271
5,GTCAGGTA,0.126
6,AGAATCAC,0.228
7,ATCGCAAT,0.157
8,GTTGCCTA,-0.162
9,TATAGTCA,0.318
10,AGAGTCTC,0.191
11,ACTCGCTC,0.282
12,GACCCACC,0.224
13,AAGTCATT,-0.0196
14,TACCAAGA,0.0906
15,ATGAGTTC,0.00071
16,ATTCTTAC,-0.00122
17,CTACTCCA,-0.0498
18,GCTTGCGA,0.295
19,CACTGATA,0.0775
20,CCTCGCCG,-0.118
21,CCATCCTC,0.0474
22,GTGATTTA,0.321
23,CCGCTAGC,-0.266
24,ATGAGTTG,0.173
